# Laboratory results from PubChem BioAssay.
# Values joined by “and” are separate entries in the source; they are usually repeats but may differ in a detail not shown here. Equal values may be shown once. Active and inactive are the calls of the source.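 How the source made its calls: active means compounds whose cell count with miR-34 switched on is under 0.7 times the count with it off; inactive means the rest.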
# Test: viability loss with induced miR-34 in A549 – imaging, A549 dox-inducible miR-34, nuclei and caspase counts, primary screen (AID 1347080); further: test concentration not given here
# Conditions: A549 miR-34 inducible, Hoechst nuclei count, 48 h; hits give low values; cell number ratio, induced over uninduced
row,Compound,fold change
1,CN(C)CCCSc1ccccc1NC(=O)/C=C/c1ccccc1,0.891 (inactive) and 1.14 (inactive)
2,CC(C)(O)c1ccccc1CC[C@@H](SCC1(CC(=O)O)CC1)c1cccc(/C=C/c2ccc3ccc(Cl)cc3n2)c1,0.896 (inactive)
3,CN1CCN(C2=Nc3cc(F)ccc3Cc3ccccc32)CC1,0.822 (inactive) and 0.853 (inactive)
4,CC(=O)Nc1ccc(OCC(O)CNC(C)C)cc1 (configuration not stated),0.852 (inactive) and 0.959 (inactive)
5,O=C(O)P(=O)(O)O,0.897 (inactive) and 0.894 (inactive)
6,CC(Oc1c(Cl)cccc1Cl)C1=NCCN1 (configuration not stated),0.89 (inactive) and 0.878 (inactive) and 0.898 (inactive)
7,CCCCNc1c(C(=O)OCC)c(C)nc2c1cnn2CC,1.09 (inactive) and 0.956 (inactive) and 0.928 (inactive)
8,COc1cc(N)c(Cl)cc1C(=O)NC1CCN(Cc2ccccc2)CC1,0.86 (inactive)
9,C[C@]12CCC(=O)C=C1C=C[C@@H]1[C@@H]2CC[C@@]2(C)[C@H]1CC[C@@]21CCC(=O)O1,0.826 (inactive)
10,C/C=C/c1ccc(OC)cc1,0.85 (inactive) and 0.895 (inactive)
11,CCOC(=O)OC(C)OC1=C(C(=O)Nc2ccccn2)N(C)S(=O)(=O)c2ccccc21 (configuration not stated),0.948 (inactive) and 0.916 (inactive) and 0.845 (inactive)
12,COc1ccc(C(=O)NCc2ccc(OCCN(C)C)cc2)cc1OC,0.832 (inactive) and 1.01 (inactive) and 0.841 (inactive)
